Experimental data: the supplement of paper PMC4466140
± gives the standard deviation of the averaged measurements.

B1: unnamed (peptide)
chain: VSKLRSPNTPRRLRK

molecular target: AgAbp1; assay: SPOT peptide array binding signal intensity (averaged, normalized) (arbitrary units (background-subtracted, floor 0; scale differs between SH3 domains)); higher = stronger binding of the SH3 domain to the peptide
Method in brief: (§1)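 Binding signal refers to normalized, background-subtracted spot intensity averaged over replicates, expressed in arbitrary units that differ between domains. GST-fused SH3 domains from four yeast species were incubated at 10 μg/ml overnight at 4°C on cellulose membranes of synthetic 15-mer peptides with cysteines replaced by serines. Bound protein was detected with anti-GST antibody, an HRP anti-mouse secondary and luminol, and quantified with Genespotter.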

Binder | SPOT peptide array binding signal intensity
B1 | 210 ± 71

molecular target: AgBbc1; assay: as above
Method in brief: as §1

Binder | SPOT peptide array binding signal intensity
B1 | 284 ± 140

molecular target: AgBem1-D1; assay: as above
Method in brief: as §1

Binder | SPOT peptide array binding signal intensity
B1 | 116 ± 54

molecular target: AgBzz1-D1; assay: as above
Method in brief: as §1

Binder | SPOT peptide array binding signal intensity
B1 | 65.5 ± 29

molecular target: AgBzz1-D2; assay: as above
Method in brief: as §1

Binder | SPOT peptide array binding signal intensity
B1 | 44.8 ± 5.3

molecular target: AgCyk3; assay: as above
Method in brief: as §1

Binder | SPOT peptide array binding signal intensity
B1 | 7 ± 0.71

molecular target: AgFus1; assay: as above
Method in brief: as §1

Binder | SPOT peptide array binding signal intensity
B1 | 192 ± 110

molecular target: AgHof1; assay: as above
Method in brief: as §1

Binder | SPOT peptide array binding signal intensity
B1 | 68 ± 14

molecular target: AgHse1; assay: as above
Method in brief: as §1

Binder | SPOT peptide array binding signal intensity
B1 | 352 ± 230

molecular target: AgLsb1; assay: as above
Method in brief: as §1

Binder | SPOT peptide array binding signal intensity
B1 | 3.38 ± 4.1

molecular target: AgLsb4; assay: as above
Method in brief: as §1

Binder | SPOT peptide array binding signal intensity
B1 | 48.8 ± 16

molecular target: AgMyo5; assay: as above
Method in brief: as §1

Binder | SPOT peptide array binding signal intensity
B1 | 2.75 ± 2.5

molecular target: AgNbp2; assay: as above
Method in brief: as §1

Binder | SPOT peptide array binding signal intensity
B1 | 84.2 ± 8.8

molecular target: AgRvs167; assay: as above
Method in brief: as §1

Binder | SPOT peptide array binding signal intensity
B1 | 9.83 ± 2.1

molecular target: AgSho1; assay: as above
Method in brief: as §1

Binder | SPOT peptide array binding signal intensity
B1 | 13 ± 2.8

molecular target: AgSla1-D1-D2; assay: as above
Method in brief: as §1

Binder | SPOT peptide array binding signal intensity
B1 | 334 ± 170

molecular target: AgSla1-D3; assay: as above
Method in brief: as §1

Binder | SPOT peptide array binding signal intensity
B1 | 8.88 ± 5.8

molecular target: CaAbp1-D1; assay: as above
Method in brief: as §1

Binder | SPOT peptide array binding signal intensity
B1 | 897 ± 89

molecular target: CaAbp1-D2; assay: as above
Method in brief: as §1

Binder | SPOT peptide array binding signal intensity
B1 | 576 ± 100

molecular target: CaBbc1; assay: as above
Method in brief: as §1

Binder | SPOT peptide array binding signal intensity
B1 | 863 ± 130

molecular target: CaBem1-D1; assay: as above
Method in brief: as §1

Binder | SPOT peptide array binding signal intensity
B1 | 64 ± 8.5

molecular target: CaBzz1-D1; assay: as above
Method in brief: as §1

Binder | SPOT peptide array binding signal intensity
B1 | 156 ± 7.4

molecular target: CaBzz1-D2; assay: as above
Method in brief: as §1

Binder | SPOT peptide array binding signal intensity
B1 | 146 ± 120

molecular target: CaCyk3; assay: as above
Method in brief: as §1

Binder | SPOT peptide array binding signal intensity
B1 | 47.2 ± 1.1

molecular target: CaFus1; assay: as above
Method in brief: as §1

Binder | SPOT peptide array binding signal intensity
B1 | 230 ± 22

molecular target: CaHof1; assay: as above
Method in brief: as §1

Binder | SPOT peptide array binding signal intensity
B1 | 0.5 ± 0.71

molecular target: CaHse1; assay: as above
Method in brief: as §1

Binder | SPOT peptide array binding signal intensity
B1 | 4.62 ± 3.4

molecular target: CaLsb1; assay: as above
Method in brief: as §1

Binder | SPOT peptide array binding signal intensity
B1 | 0.75 ± 0.35

molecular target: CaLsb4; assay: as above
Method in brief: as §1

Binder | SPOT peptide array binding signal intensity
B1 | 778 ± 490

molecular target: CaMyo5; assay: as above
Method in brief: as §1

Binder | SPOT peptide array binding signal intensity
B1 | 3.38 ± 0.18

molecular target: CaNbp2; assay: as above
Method in brief: as §1

Binder | SPOT peptide array binding signal intensity
B1 | 166 ± 86

molecular target: CaRvs167; assay: as above
Method in brief: as §1

Binder | SPOT peptide array binding signal intensity
B1 | 23.8 ± 10

molecular target: CaRvs167-3; assay: as above
Method in brief: as §1

Binder | SPOT peptide array binding signal intensity
B1 | 28.2 ± 2.5

molecular target: CaSho1; assay: as above
Method in brief: as §1

Binder | SPOT peptide array binding signal intensity
B1 | 131 ± 3.9

molecular target: CaSla1-D1-D2; assay: as above
Method in brief: as §1

Binder | SPOT peptide array binding signal intensity
B1 | 270 ± 140

molecular target: CaSla1-D3; assay: as above
Method in brief: as §1

Binder | SPOT peptide array binding signal intensity
B1 | 3.88 ± 0.53

molecular target: ScAbp1; assay: as above
Method in brief: as §1

Binder | SPOT peptide array binding signal intensity
B1 | 41 ± 23
